The list is not random: actives were taken first. Their share in the collection is about 13%.
Marburg entry inh = inhibitors of Marburg virus binding or cell entry | Potency, µM (doses to about 37.8 µM), most hits filed as inhibitors | Marburg virus pseudotyped entry inhibition, cell reporter | hit rate 1.8% among 300,000; calls by dose curve; tested in HEK293 cells
HCV inh = inhibitors of hepatitis C virus infection | hit rate 3.4% among 340,000 | Potency, µM (titrated, usually from 41.8 µM), hits mostly inhibitors | Huh7.5.1 HCVcc-Cre infection, luciferase reporter, 44 h; active means well fitted inhibition curve with a large enough effect; inconclusive means small, poorly fitted or top-dose-only effect, or another doubt; inactive means no such curve, though single readings can be large or run the other way
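Reporter virus HCVcc-Cre (~0.5 moi) infects cells exposed to compound; seeding density 1,000 cells/well with 4 h settling beforehand. Luminescence, 15 sec read, taken 44 h post-infection following a 15 min RT substrate incubation.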
Cycloheximide cs = counter-screen hit for Shiga toxin inhibitors, cycloheximide | cell reporter, cycloheximide protein synthesis inhibition counterscreen | max response, % | hit rate 12% among 300,000; in the data active means max response mostly above about 13%, no sharp cut-off; inactive means mostly below about 14%; further: read at 38.3 µM for the half of the compounds with a filed dose
FMDV inh = foot and mouth disease virus antiviral activity; FMDV antiviral cell-based qHTS; Potency, µM (highest dose often 57.9 µM), actives largely listed as inhibitors; hit rate 1.2% among 410,000; AID 1159524; calls by dose curve; tested in HEK293T cells; further: read-out not given here; nearly all actives have a fitted effect of over 45% in size
Lassa entry inh = blocks Lassa virus binding to or entry into cells; Lassa virus pseudotype entry inhibition, cell reporter; Potency, µM (top dose mostly 37.9 µM), actives largely listed as inhibitors; hit rate 1.2% among 300,000; AID 540256; calls by dose curve; tested in HEK293 cells; further: nearly all actives have a fitted effect of over 50% in size
Shiga inhibitor = inhibitors of Shiga toxin in Vero cells. AID 2315. Vero cells, Shiga toxin protein synthesis inhibition reporter. inhibition, % at 38.7 µM. hit rate 9.2% among 290,000; in the data active means inhibition mostly above about 28%, no sharp cut-off; inactive means mostly below about 43%
Large screens that a line does not name were inactive.

c1ccc(CCn2nnc3ccccc32)cc1	Cycloheximide cs 50, Shiga inhibitor 189 (no result: Marburg entry inh, Lassa entry inh)
COc1ccc(C)cc1S(=O)(=O)N(CC(=O)NCc1ccc(Cl)cc1)Cc1ccccc1	Marburg entry inh 23.1µM, FMDV inh inconclusive (no result: HCV inh)
O=C(/C=C/c1ccc2c(c1)OCO2)Nc1nncs1	Cycloheximide cs 30, Shiga inhibitor 45 (no result: Marburg entry inh, Lassa entry inh)
CN(C)CCCOC(=O)c1sc2ccccc2c1Cl	Marburg entry inh inconclusive, Cycloheximide cs 39, Shiga inhibitor 59
O=C1NN(c2ccccc2)C(=O)/C1=C\c1coc2ccc(O)cc2c1=O	FMDV inh inconclusive (no result: Marburg entry inh, Lassa entry inh)
CCOC(=O)CSc1nc(N(C)C)nc(N(C)C#N)n1	none
CCCCn1c(O)c(C(CC)=NCc2cccnc2)c(=O)[nH]c1=O	none
CN(c1ccccc1)S(=O)(=O)c1cccc(C(=O)Nc2cccc(C(=O)NC3CC3)c2)c1	HCV inh inconclusive, FMDV inh inconclusive (no result: Cycloheximide cs, Shiga inhibitor)
Cc1cc(-c2ccccc2)cc(-c2ccccc2)[n+]1C	Marburg entry inh inconclusive, Lassa entry inh inconclusive
CCOC(=O)c1c(C)[nH]c(C(=O)N/N=C/c2ccc(Br)cc2)c1C	Marburg entry inh 2.8µM, HCV inh inconclusive, Lassa entry inh inconclusive
O=C(Cn1c2ccc(F)cc2c2nc3n(c(=O)c21)CCS3)NC1CCCC1	none
COc1ccc(NS(=O)(=O)c2cccc(NC(=O)COc3ccc(OC)cc3)c2)cc1	HCV inh inconclusive (no result: Marburg entry inh, Lassa entry inh)
CNC(=O)C[C@H]1C(=O)N(C2CCCCC2)C[C@@H]1C	none (no result: Marburg entry inh, HCV inh, Cycloheximide cs, Shiga inhibitor)
Cc1ccc2c(Cl)c(C(=O)NC3CC3)sc2c1	HCV inh inconclusive, Cycloheximide cs 47, Shiga inhibitor 61 (no result: Marburg entry inh, Lassa entry inh)
O=C(Nc1cccc(C(=O)Nc2ccc(Cl)cn2)c1)c1ccccc1	HCV inh 13µM (no result: Marburg entry inh, Lassa entry inh)
CCOC(=O)c1cccc(NC(=O)Nc2ccc3c(c2)C(=O)OC3)c1	Lassa entry inh inconclusive
CCOc1ccccc1NC(=O)C1CCCN1C(=O)c1cccs1 (stereo not drawn)	HCV inh inconclusive (no result: Marburg entry inh, Cycloheximide cs, Lassa entry inh, Shiga inhibitor)
CC(C)(C)c1ccc(/C=C/C(=O)Nc2nncs2)cc1	Marburg entry inh inconclusive, Cycloheximide cs 63, Lassa entry inh inconclusive, Shiga inhibitor 56
O=C(NC1CCCCC1)C(c1ccc(-c2ccccc2)cc1)n1c(=O)c(-c2ccco2)nc2ccccc21 (stereo not drawn)	none (no result: Marburg entry inh, HCV inh, Cycloheximide cs, Lassa entry inh, Shiga inhibitor)
Cc1ccc(/C=C/C(=O)OCC(=O)Nc2cccc(S(=O)(=O)N(C)C)c2)o1	Marburg entry inh inconclusive, Cycloheximide cs 14
COC(=O)C(CCSC)NS(=O)(=O)c1ccccc1Br (stereo not drawn)	none (no result: Marburg entry inh, HCV inh, FMDV inh, Lassa entry inh)
O=C(NNC(=O)c1ccccc1C(=O)O)c1cc2ccccc2o1	none (no result: Marburg entry inh, Lassa entry inh)
O=C(Nc1ccc(N2CCN(C(=O)c3ccco3)CC2)c(Cl)c1)c1c(F)c(F)c(F)c(F)c1F	Marburg entry inh inconclusive, HCV inh inconclusive, FMDV inh 28µM, Lassa entry inh inconclusive
CCC(C)(C)NC(=O)CN(C(=O)CCC(=O)Nc1nccs1)c1ccc(C)cc1	none (no result: Marburg entry inh, Lassa entry inh)
COc1ccc(Cl)cc1NC(=O)CCNC(=O)Cn1ccc2ccccc2c1=O	HCV inh inconclusive
COc1ccc(-c2nc3ccccc3n2OC(C)C(=O)O)cc1 (stereo not drawn)	Cycloheximide cs 35.1, Shiga inhibitor 75.7
CN(C)S(=O)(=O)c1cccc(NC(=O)COC(=O)/C=C/c2ccc3c(c2)OCO3)c1	Cycloheximide cs 16
CC(C(=O)NC1C=CS(=O)(=O)C1)N1C(=O)/C(=C\c2ccccc2)SC1=S (stereo not drawn)	Cycloheximide cs 23, Shiga inhibitor 24 (no result: Marburg entry inh, Lassa entry inh)
Cc1cc(OCC(=O)N2CCCN(C)CC2)ccc1Cl	Cycloheximide cs 16
Cc1ccccc1C(=O)NC(=S)NCCC1=CCCCC1	none
COc1ccc(NC(=O)c2ccc(S(=O)(=O)N(C)C)cc2)cc1	none
COc1ccc(C(=O)Nc2ccc(O)cc2C(=O)O)cc1	Marburg entry inh inconclusive, Lassa entry inh inconclusive
CC1CCN(c2ccc3c(c2)S(=O)(=O)c2cccc(C(=O)NC[C@@H]4CCCO4)c2C3=O)CC1	HCV inh inconclusive (no result: Marburg entry inh, Cycloheximide cs, Lassa entry inh, Shiga inhibitor)
CN(C(=O)CSc1n[nH]c(N)n1)C1CCCCC1	none (no result: Marburg entry inh, Cycloheximide cs, Lassa entry inh, Shiga inhibitor)
O=c1c(-c2ccccc2)n[nH]c2ccccc12	Cycloheximide cs 74, Shiga inhibitor 72
CC(=O)Nc1ccc(S(=O)(=O)NCCc2csc3nc(-c4cccc(C)c4)nn23)cc1	none (no result: Marburg entry inh, HCV inh, Cycloheximide cs, Shiga inhibitor)
S=C(NCCCc1ccccc1)NC1CCCCC1	HCV inh inconclusive, Cycloheximide cs 47, Shiga inhibitor 71
COc1ccc2c(c1OC)C(=O)N(c1nc(SC)n[nH]1)C2=O	none
COc1cc(NC(=S)NC(=O)c2cccs2)ccc1NC(=O)C(C)C	Cycloheximide cs 22.7, Shiga inhibitor 56.3 (no result: Marburg entry inh, Lassa entry inh)
Clc1ccc(C(c2ccccc2)N2CCNCC2)cc1 (stereo not drawn)	Marburg entry inh inconclusive, HCV inh 11µM
COc1ccccc1NC(=O)c1cc2ccccc2nc1C	none
CCCCC(=O)N(C)c1c(CC)nc2c(OCC3CCCCC3)cccn12	none (no result: Marburg entry inh, HCV inh, Cycloheximide cs, Lassa entry inh, Shiga inhibitor)
COc1cccc(-c2nn(C)c3sc(C(=O)NCc4ccc(C)cc4)cc23)c1	HCV inh inconclusive, Lassa entry inh inconclusive
CCNc1ncc2nc(C)c(=O)n(CCC#N)c2n1	none (no result: Marburg entry inh, HCV inh, Cycloheximide cs, Lassa entry inh, Shiga inhibitor)
Cc1cccc(CN2CCC(C(=O)Nc3cccc(-c4cccc(F)c4)c3)CC2)n1	HCV inh 7.94µM (no result: Marburg entry inh, Lassa entry inh)
Cc1ccc(-c2nc3cc(C(C)C)ccc3o2)cc1NC(=O)c1cc2ccccc2o1	Lassa entry inh inconclusive (no result: HCV inh, Cycloheximide cs, Shiga inhibitor)
Cc1c(N2C(=O)/C(=C/C3CC=CCC3)SC2=S)c(=O)n(-c2ccccc2)n1C (stereo not drawn)	Marburg entry inh inconclusive, FMDV inh 18µM, Lassa entry inh inconclusive
O=S(=O)(Nc1ccc(N=Nc2ccccc2)cc1)c1ccccc1	none
Cc1nc2c(=O)n(-c3ccc(F)c(Cl)c3)nc(C)c2s1	HCV inh inconclusive
c1ccc(-c2ccc3c(n2)CCCO3)cc1	none (no result: Marburg entry inh, Cycloheximide cs, Lassa entry inh, Shiga inhibitor)
Cc1ccc(CC2SC(N=C(N)N)=NC2=O)cc1 (stereo not drawn)	none
COc1cccc(C(C(=O)NC(C)(C)C)N(Cc2ccc(C)cc2)C(=O)CCC(=O)Nc2cc(C)on2)c1OC (stereo not drawn)	Marburg entry inh inconclusive, HCV inh 11µM, FMDV inh inconclusive, Lassa entry inh inconclusive
S=C(NCCc1ccccn1)NC1CCCCC1	Cycloheximide cs 42, Lassa entry inh inconclusive, Shiga inhibitor 27
COc1cccc(NC(=O)[C@H](Cc2ccccc2)NC(=O)[C@@H]2Cc3ccccc3CN2)c1	Cycloheximide cs 26 (no result: Marburg entry inh, Lassa entry inh)
CC1CCCC(C)N1/N=C/c1ccc(C#N)cc1 (stereo not drawn)	Marburg entry inh inconclusive, Cycloheximide cs 26
CCn1c(O)c(C=NCCN2CCOCC2)sc1=S	none
O=C(OCc1c(-c2ccccc2)ncc2ccccc12)c1ccc(Br)cc1	none (no result: Marburg entry inh, Cycloheximide cs, Lassa entry inh, Shiga inhibitor)
CCOC(=O)c1ccccc1NC(=O)CSc1nc2ccccc2o1	none
O=C(CSCc1ccccc1)Nc1ccccc1C(=O)Nc1ccc(C(=O)O)cc1	HCV inh inconclusive, Cycloheximide cs 13
COc1cccc(NC(=O)[C@H](NC(=O)[C@@H]2Cc3ccccc3CN2)c2ccccc2)c1	Cycloheximide cs 30 (no result: Marburg entry inh, Lassa entry inh)
CCN(CC)S(=O)(=O)c1cccc(C(=O)NCc2ccccc2)c1	none
